Screening data (PubChem BioAssay)
NPC1 promoter act = activates the NPC1 promoter | actives 2.4% (n = 320,000) | Huh7 NPC1 promoter luciferase reporter, 24 h | AID 485313 | Potency, µM (doses to about 9.22 µM), without a hit: at the top dose activation, most hits filed as activators; further: % of control where 0% means no effect; nearly all actives have a fitted effect of over 60% in size
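Cells: Huh7 expressing luciferase under the NPC1 promoter, 1500/well. Seeded 2 h, compound added, incubated 24 h at 37 °C. Luciferase reagent, 10 min ambient, then luminescence.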
p53 reactivator = restores transcriptional activity of mutant p53; Potency, µM (series often up to 92.2 µM), for inactives: at the highest dose activity change, positive = activation, hits mostly activators; actives 0.063% (n = 320,000); H1299 p53-A138V BP100-luciferase reporter, luminescence, 24 h; further: % of control where 0% means no effect; nearly all actives have a fitted effect of over 45% in size
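p53-null H1299 cells stably carrying temperature-sensitive p53-A138V and a BP100-luciferase reporter were pinned with compounds (4-point, 1:5 series) and held 24 hrs at 37 deg C. Luminescence was read 10 min after detection reagent.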
ELG1 genotox = genotoxicity induction in ELG1-luciferase HEK293T cells; Potency, µM (highest dose often 46 µM), for the others: at the highest dose activity change, positive = activation, usual class: activators; HEK293T ELG1-luciferase reporter, luminescence, 16 h; actives 1.3% (n = 330,000); AID 504466; further: % of control where 0% means no effect; nearly all actives have a fitted effect of over 60% in size
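Cells (2,000/well) expressing the ELG1-luciferase fusion are dosed by pin tool and kept 16 hr at 37 °C, 5% CO2. Signal comes from ONE-Glo luciferase reagent after 30 min at room temperature.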
Rab9 promoter act = Rab9 promoter activation. Huh7 Rab9 promoter-luciferase reporter, luminescence, 24 h. Potency, µM (top dose mostly 9.22 µM), for inactives: top-dose activation, negative = inhibition, hits mostly activators. actives 2.8% (n = 320,000). AID 485297; further: % of control where 0% means no effect; nearly all actives have a fitted effect of over 60% in size
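Huh7 cells stably carrying a Rab9 promoter-luciferase reporter, 1500 cells per well in OP-MEM I with 10% FBS, treated with compound 24 hours at 37C. Luciferase activity read by luminescence after 10 minutes with Amplite reagent.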
FLuc counter = inhibits or activates purified firefly luciferase, miR-21 counter-screen; P08659; actives 6.9% (n = 360,000); purified FLuc, Km substrates, luminescence inhibition; Potency, µM (top dose mostly 57.5 µM), for the others: at the top dose activity change, negative = inhibition, hits mostly inhibitors;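 further: plate controls were vehicle for no effect and reference inhibitor for full effect; nearly all actives have a fitted effect of over 55% in size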
Target sequence (P08659 whole entry, looked up): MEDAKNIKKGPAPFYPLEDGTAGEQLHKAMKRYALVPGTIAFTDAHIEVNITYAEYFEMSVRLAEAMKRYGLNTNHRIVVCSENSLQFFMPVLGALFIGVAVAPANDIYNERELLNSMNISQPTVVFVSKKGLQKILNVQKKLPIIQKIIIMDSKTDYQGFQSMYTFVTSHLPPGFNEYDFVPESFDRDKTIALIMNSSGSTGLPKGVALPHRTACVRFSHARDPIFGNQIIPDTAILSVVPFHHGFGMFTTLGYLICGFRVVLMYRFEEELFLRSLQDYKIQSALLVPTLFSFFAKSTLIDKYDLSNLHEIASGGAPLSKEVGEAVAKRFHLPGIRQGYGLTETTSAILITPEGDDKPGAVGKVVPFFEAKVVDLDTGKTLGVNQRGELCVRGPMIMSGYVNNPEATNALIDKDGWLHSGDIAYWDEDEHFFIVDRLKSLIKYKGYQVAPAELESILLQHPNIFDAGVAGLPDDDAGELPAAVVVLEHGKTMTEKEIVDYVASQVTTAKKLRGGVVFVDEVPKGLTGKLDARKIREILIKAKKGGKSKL
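Purified P. pyralis luciferase, 10 nM final, with Km-level 10 uM D-luciferin and 10 uM ATP in 50 mM Tris acetate pH 7.5, 10 mM Mg acetate, 0.01% Tween-20, 0.05% BSA; 6-point qHTS titration about 60 µM downward; luminescence read.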
SMN2 splice enh = SMN2 splice variant enhancement; HEK293 SMN2-luciferase splicing reporter, luminescence, 30-36 h; Potency, µM (titrated, usually from 46.1 µM), without a hit: top-dose activity change, positive = activation, hits mostly activators; actives 2.8% (n = 210,000); further: % of control where 0% means no effect; nearly all actives have a fitted effect of over 55% in size
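HEK293 cells carry an SMN2 minigene-luciferase reporter in which exon 7 inclusion puts luciferase in frame. Cells were seeded at 2000 cells/well, attached for 10-12 hours, then exposed to compounds for 30-36 hours at 37C before ONE-Glo luminescence.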
* marks the source's active call; other numbers are inactive results; ? = inconclusive; nt = no result given; [ ] = remark or other dose. Shown are actives, neighbours in structure and some others; about 7.4% of the full set was active somewhere. The call rests on the fitted dose curve; in most records, active means well fitted curve in the direction sought with a large enough effect; inconclusive means small, poorly fitted or top-dose-only effect, or another doubt; inactive means no such curve, though single readings can be large; an effect the other way counts as inactive or inconclusive. Potency means the concentration at half of the fitted maximal effect.

SMILES	NPC1 promoter act	p53 reactivator	ELG1 genotox	Rab9 promoter act	FLuc counter	SMN2 splice enh
CCOC(=O)N1CCN(c2ccc(S(=O)(=O)N(Cc3ccccc3)Cc3ccccc3)cn2)CC1	-19.9%	-2.1%	11.6µM*	-31.5%	0.5%	-69.4%
C/C(N)=C(/C#N)C(=O)CSc1nnc(Nc2cccc(C)c2C)s1	?	?	15.1%	?	16.9µM*	?
Cc1nn(-c2ccccc2)c(C)c1/C=N/NC(=O)CSc1nnc(-c2ccccc2)n1-c1ccc(Cl)cc1	6.7%	-4.8%	-5.3%	-1.5%	-2.8%	1.0%
O=[N+]([O-])c1ccc(NC(=S)N/C(=N/CS(=O)(=O)c2ccccc2)c2ccccc2)cc1	4.3%	2.4%	?	-1.4%	?	-9.8%
COc1ccc(/C=N/OC(=O)Nc2ccc(Cl)cc2)c(OC)c1	3.3%	7.0%	14.5%	13.7%	12µM*	nt
c1cc2c(cc1Nc1nc(-c3ccc4c(c3)OCO4)cs1)OCCO2	3.16µM*	?	?	2.82µM*	4.26µM*	3.98µM*
Cc1ccc(NC(=O)NCCN2CCCCC2)cc1C	-5.5%	nt	0.2%	-0.4%	2.5%	nt
C/C(=N\Nc1nc(C(C)(C)C)cs1)c1ccc(O)cc1	?	1.6%	?	?	21.3µM*	nt
Cc1ccc(NC(=O)O/N=C/c2ccc(Br)cc2)cc1	0.8%	nt	3.4%	-0.1%	?	nt
CC(=O)OCc1nc2ccccc2s1	14.0%	18.0%	?	14.6%	5.36µM*	-4.6%
CC(C)N(Cc1ccccc1)C(=O)COC(=O)c1cc(S(=O)(=O)N(C)C)ccc1N1CCCC1	nt	-13.1%	-1.5%	nt	nt	nt
O=C(COc1ccccc1Cl)NC(=O)NC1CCCC1	16.0%	?	?	?	13.5µM*	-10.4%
CC(=O)c1csc(-c2ccccc2)n1	-0.7%	-3.8%	9.7%	11.9%	?	-0.5%
Nc1c(O)ccc2c1C(=O)c1ccccc1C2=O	14.4%	5.8%	10.5%	1.8%	16.9µM*	29.3%
COc1ccccc1OCC(=O)N(Cc1ccc(Cl)cc1)CC1CCCO1 (stereo not given)	nt	nt	nt	nt	-10.8%	nt
NC(=O)c1ccccc1N/C=C/C(=O)c1ccc(F)cc1	0.708µM*	?	?	1µM*	0.757µM*	17.8µM*
O=C(COC(=O)COc1ccccc1)NCCc1ccccc1	-1.7%	2.4%	1.0%	-1.0%	3.1%	nt
COC(=O)c1cc(-c2cccc(OC)c2)n[nH]1	3.7%	?	10.0%	14.9%	?	?
COc1ccc2c(c1)O[C@H](c1ccc3c(c1)OCO3)[C@@H](O)C2=O	20.8%	17.0%	-0.9%	19.3%	?	12.6µM*
COc1ccc(/C=C\C(=O)NCC(=O)N/N=C/c2ccc(O)cc2O)cc1	-1.7%	0.7%	?	-0.5%	?	nt
CN(Cc1ccccc1)Cc1c(O)ccc2c(=O)c(-c3ccccc3)c(C(F)(F)F)oc12	nt	nt	nt	nt	-6.3%	4.0%
CCOC(=O)c1c(NC(=S)NNS(=O)(=O)c2ccc(Br)cc2)sc2c1CCCCC2	-1.1%	-3.5%	-12.8%	-10.4%	-0.9%	nt
COc1ccc(OC)c(C(=O)COC(=O)c2cccnc2Cl)c1	-5.3%	5.2%	1.0%	6.3%	?	4.7%
O=C(O)[C@@H]1CC(O)CN1C(=O)CCc1c[nH]c2ccccc12 (stereo not given in full)	-2.0%	8.5%	0.9%	3.9%	-0.9%	nt
C/C(=N/OC(=O)c1ccc(Cl)cc1Cl)c1oc(C)nc1C	-3.4%	-0.2%	-1.1%	7.1%	7.57µM*	nt
SMILES	NPC1 promoter act	p53 reactivator	ELG1 genotox	Rab9 promoter act	FLuc counter	SMN2 splice enh
CCOc1ccc(/C=N/NC(=O)c2cc3ccccc3cc2OC)cc1	-4.6%	-8.4%	-8.4%	-2.6%	-16.6%	nt
COc1cccc(C(=O)c2sc(NC(C)C)nc2N)c1	-6.5%	?	-5.2%	-1.0%	-13.3%	20µM*
CCOc1c2ccc(C(=O)NCCc3cccs3)cc2nn1CC	?	12.6%	?	3.55µM*	23.9µM*	14.1µM*
O=C1CC(c2ccc3c(c2)OCO3)Sc2nc3ccccc3n21 (stereo not given)	3.98µM*	20.4%	?	18.3%	1.51µM*	?
O=C(/C=C/NNC(=O)c1ccccc1)c1ccc(Br)cc1	7.1%	18.8%	?	-0.1%	26.9µM*	4.1%
COc1ccc(Cc2nc3ccc(C(=O)N4CCCC4)cc3o2)cc1OC	1.0%	14.8%	-3.5%	-14.7%	-11.0%	nt
COc1ccc(-c2coc3cc(OC)cc(OC)c3c2=O)cc1	?	6.6%	?	?	15.1µM*	7.3%
Cc1ccc(S(=O)(=O)N2CCN(C(=O)NCc3ccc(C(=O)O)cc3)CC2)cc1	7.8%	9.6%	24.3%	?	1.5%	nt
O=c1oc2ccccc2cc1-c1nc(-c2cccs2)no1	nt	nt	nt	nt	0.601µM*	nt
CSc1ccccc1OCc1cc(C(=O)NCc2ccc(C)s2)no1	19.6%	13.7%	1.8%	20.5%	?	nt
CCOC(=O)N1CCN(c2nc(-c3ccc(Cl)cc3)cs2)CC1	3.5%	-14.5%	?	6.7%	16.9µM*	-25.8%
Cc1ccnc2c1ccc1ccccc12	-5.9%	4.6%	2.1%	13.1%	16.9µM*	nt
CC(=O)N1c2ccc(S(=O)(=O)NCCC(=O)Nc3ccc(OC(F)(F)F)cc3)cc2CC1C (stereo not given)	-0.2%	5.6%	-1.6%[9.26 µM]	-3.6%	0.0%	nt
Cc1cc2ncn(C(=O)N3CCC(C)CC3)c2cc1C	22.9%	?	12.4%	?	?	15.8µM*
CNC(=O)c1ccc(-c2nc(-c3ccccc3)cs2)cc1	?	-8.4%	?	3.98µM*	9.53µM*	15.8µM*
COc1ccc(-c2nc(NC(=O)CSc3nnc4ccccn34)ns2)cc1	29.9%	?	-6.4%	2.2%	12µM*	18.2%
Cn1nc(C(=O)Nc2cccc(Cl)c2)cc1C(=O)Nc1cccc(Cl)c1	-3.7%	-0.9%	4.8%	-1.5%	0.7%	nt
O=C(COc1ccc2ccccc2c1)Nc1nc2ccccc2[nH]1	2.2%	2.9%	14.0%	0.6%	-3.1%	-19.3%
COc1ccc(C2=Nn3c(nnc3-c3ccccc3F)SC2)cc1OCC1CC1	nt	-3.3%	-2.3%	nt	nt	nt
COCCn1c(C)cc(O)c(C(c2ccc(OC)cc2)N2CCCCC2)c1=O (stereo not given)	nt	nt	nt	nt	-4.7%	nt
CCC(C)n1c(=N)c(S(=O)(=O)c2ccc(C)cc2)cc2c(=O)n3cc(C)ccc3nc21 (stereo not given)	nt	nt	nt	nt	-1.4%	2.1%
CCSc1nnc(NC(=O)c2cc(C)nc3ccccc23)s1	-3.2%	-7.3%	-0.3%	-5.1%	4.1%	-4.4%
CC(=O)c1cccc(NC(=S)NC(=O)c2ccccc2C)c1	-6.0%	-0.7%	-0.3%	-5.2%	?	nt
CC(C)c1ccc(C(=O)Nc2cccc3cccnc23)cc1	nt	nt	nt	nt	9.53µM*	8.1%
